According to PubChem BioAssay (Tox21):
Records with an inconclusive call do not appear. Unmarked numbers belong to inactive results. The source made the active and inactive calls. The call rests on the fitted dose curve; in most records, active means well fitted cell-killing curve with a large enough effect in the repeat runs; inconclusive means weak or mixed curves; inactive means flat fitted curve, though single readings scatter.

Experiment: qHTS RealTime-Glo MT Cell Viability Assay in HepG2 cells - 16 hour (AID 1224885); further: nearly all actives have a fitted effect of over 50% in size
Settings: RealTime-Glo luminescence; series mostly up to 76.8 µM
From the text: U.S. Tox21 Program National Center for Advancing Translational Sciences [NCATS] NIH Chemical Genomics Center [NCGC] U.S. Environmental Protection Agency [EPA] National Institutes of Environmental Health Sciences [NIEHS] National Toxicology Program [NTP] U.S. Food and Drug Administration [FDA] Tox21 Assay Overview: Measure of cell viability is critical in the cell-base assay. Analysis of cell viability is necessary for the characterization of cell responses to cytotoxic drugs and environmental stress. A RealTime-Glo MT Cell Viability Assay to monitor cell viability in real time of continues cell culture during 40 hours of compound treatment was used to screen Tox21 10K library compounds in HepG2 cells. The RealTime-Glo MT Cell Viability Assay is a nonlytic, homogeneous, bioluminescent method to measure cell viability in real time using a simple, plate-based method. The assay involves adding NanoLuc luciferase and a cell-permeant prosubstrate to cells in culture. Viable cells reduce the proprietary prosubstrate to generate a substrate for NanoLuc luciferase. This substrate diffuses from cells into the surrounding culture medium, where it is rapidly used by the NanoLuc Enzyme to produce a luminescent signal. The signal correlates with the number of viable cells, making the assay well suited for cytotoxicity studies.
Tox21 Assay Protocol Summary: The mixture of HepG2 cell suspension and reagents were dispensed at 600cells/6 ul/well in 1536-well tissue culture treated black solid bottom plates using a Multidrop dispenser. After the assay plates were incubated at a 37 C/5% CO2 incubator for 5 hours, 23 nL of compounds dissolved in DMSO, positive and negative controls was transferred to the assay plate by a pintool work station. The plates were incubated at 37 C for 40 hours. The luminescence intensity were measured at 0h, 8h, 16h, 24h, 32h and 40h time points using ViewLux plate reader during compound treatment.
On the % scale 0 is the no-effect control and ±100 the full control effect.

| Compound | outcome | activity change, negative = cytotoxic |
| --- | --- | --- |
| CCOC(=O)CC(O)(CC(=O)OCC)C(=O)OCC | inactive | – |
| CC(C)CCCCCCCOC(=O)c1ccc(C(=O)OCCCCCCCC(C)C)c(C(=O)OCCCCCCCC(C)C)c1 | inactive | – |
| CCOc1cc(OCC)c(C(C)=O)cc1OCC | inactive | – |
| Oc1ccc(Oc2ccccc2)cc1 | inactive | – |
| CC(C(=O)O)c1ccc2c(c1)Cc1cccnc1O2 (stereo not given) | inactive | – |
| Cc1c(-c2cccnc2)c2ccccc2n1CCCCC(=O)O | inactive | – |
| C=C[Si](OCC)(OCC)OCC | inactive | – |
| CCCCCC1CCC(=O)O1 (stereo not given) | inactive | – |
| Cc1nc(C)c(C)nc1C | inactive | – |
| C=CC(O)CCCCC (stereo not given) | inactive | – |
| CCCCCCCCCCCCSCCOCCO | inactive | – |
| COc1ccc(/C(C)=C/C(=O)O)c(OC)c1 | inactive | – |
| CCCC(=O)OCCC(C)C | inactive | – |
| Cc1ccc2ccccc2c1[N+](=O)[O-] | inactive | – |
| C=CC(=O)NC(C)(C)C | inactive | – |
| CCC(CC)C(=O)O | inactive | – |
| O=C(OCCOCCOCCOC(=O)c1ccccc1)c1ccccc1 | inactive | – |
| c1ccc(-c2ccc(-c3ccccc3)cc2)cc1 | – | 0.423% [at 15.8 µM] |
| O=C(O)CNc1ccccc1 | inactive | – |
| Oc1ccc(CCNCCCCCCNCCc2ccccc2)cc1O | inactive | – |

| Compound | outcome | activity change, negative = cytotoxic |
| --- | --- | --- |
| CCCc1ccc(OC)cc1 | inactive | – |
| Cc1cc(SC2=C(O)C[C@@](CCc3ccc(N)cc3)(C(C)C)OC2=O)c(C(C)(C)C)cc1CO | inactive | – |
| CCCC1CCCC(=O)O1 (stereo not given) | inactive | – |
| O=C(Cl)c1cc(Cl)cc(Cl)c1 | inactive | – |
| CCC(=O)O[C@]1(C(=O)COC)[C@@H](C)C[C@H]2[C@@H]3CCC4=CC(=O)C=C[C@]4(C)C3(F)[C@@H](O)C[C@@]21C (stereo not given in full) | inactive | – |
| Clc1cc(Cl)c2c(c1)N=C1CCCCCN1C2 | inactive | – |
| CCOc1ccc(NC(C)=O)cc1N | inactive | – |
| C=CC(C)CCC=C(C)C (stereo not given) | inactive | – |
| O=S(=O)(O)c1cc(Cl)c(Cl)cc1Cl | inactive | – |
| O=C(O)c1ccccc1-n1cc(C(=O)O)c(=O)c2cc(Nc3c(F)cc(F)cc3Cl)c(Cl)cc21 | inactive | – |
| CC/C=C/CCO | inactive | – |
| CC(C)(C)c1cc(C=O)cc(C(C)(C)C)c1O | inactive | – |
| O=C(O)c1ccc(O)c(O)c1 | inactive | – |
| O=C(O)c1ccc2cc(O)ccc2c1 | inactive | – |
| CCOCCn1c(N2CCCN(C)CC2)nc2ccccc21 | inactive | – |
| CC(O)C(C)O (stereo not given) | inactive | – |
| CCCCCCCCS | inactive | – |
| CCCCCCCCCCCC(=O)OCC | inactive | – |
| COC(=O)C(C)(C)C | inactive | – |
| CC(COc1ccccc1)NC(C)C(O)c1ccc(O)cc1 (stereo not given) | inactive | – |
